This note sets out measurements from PubChem BioAssay (EPA / NIEHS).

Several values for one entry are separate records, joined by “and”; a condition that tells them apart may be missing. Equal values may be shown once. Records with an inconclusive call do not appear. Activity calls are given as the source filed them. The calls were made as follows: active = hit-call score of the fitted dose curve at least 0.9, where 1 is the maximum; inconclusive = response in the unintended direction; inactive = score below 0.9.

For orientation: AC50 means the concentration at which the activity in the assay is half-maximal.

In this test the target is human Constitutive Androstane Receptor (CAR), NR1I3 (gene 9970) (UniProt Q14994). In words: NVS_NR_hCAR_Antagonist: NovaScreen (NVS) Nuclear Receptor Binding Assay for human Constitutive Androstane Receptor Antagonism (CAR) (AID 2283344). The procedure: NVS_NR_hCAR_Antagonist is a biochemical, single-readout assay that uses extracted gene-proteins in a cell-free assay. Measurements were taken 1 hour after chemical dosing in a 384-well plate.NVS_NR_hCAR_Antagonist is one of one assay component(s) measured or calculated from the NVS_NR_hCAR_Antagonist assay. It is designed to make measurements of fluorescent resonance energy transfer, a form of binding reporter, as detected with fluorescent resonance energy transfer signals by Time-Resolved Fluorescence Resonance Energy Transfer (TR-FRET) technology.Data from the assay component NVS_NR_hCAR_Antagonist was analyzed into 1 assay endpoint. This assay endpoint, NVS_NR_hCAR_Antagonist, was analyzed in the positive analysis fitting direction relative to DMSO as the negative control and baseline of activity. Using a type of binding reporter, loss-of-signal activity can be used to understand changes in the binding as they relate to the gene NR1I3. Furthermore, this assay endpoint can be referred to as a primary readout, because the performed assay has only produced 1 assay endpoint. To generalize the intended target to other relatable targets, this assay endpoint is annotated to the nuclear receptor intended target family, where the subfamily is non-steroidal.
Sequence of human Constitutive Androstane Receptor (CAR), NR1I3 (gene 9970) (Q14994 whole entry, looked up): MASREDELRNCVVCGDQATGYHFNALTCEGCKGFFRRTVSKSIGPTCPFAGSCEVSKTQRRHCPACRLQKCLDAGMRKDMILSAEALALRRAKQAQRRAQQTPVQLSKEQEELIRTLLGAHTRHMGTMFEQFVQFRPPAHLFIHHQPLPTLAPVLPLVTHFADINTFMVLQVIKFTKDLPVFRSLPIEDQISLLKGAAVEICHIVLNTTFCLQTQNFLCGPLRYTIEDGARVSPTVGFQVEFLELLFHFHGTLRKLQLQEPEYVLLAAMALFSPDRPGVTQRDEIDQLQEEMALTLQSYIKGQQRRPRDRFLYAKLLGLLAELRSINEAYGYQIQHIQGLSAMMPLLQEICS
Binding assays used specific radioligands (tritiated, iodinated) with non-radioactive competitive displacement ligands in agonist or antagonist protocols (as indicated) and various reference compounds and inhibitors to titrate specific binding to receptors and transporters. Most enzyme assays (CYPs, kinases, phosphatases, proteases, HDACs) used recombinant protein and specific substrates (fluorescence mostly, some colorimetric and radioactive) and inhibitors, followed by a biochemical separation of substrate and product. All assays for the biochemical HTS were initially run in duplicate at a single concentration (10 uM for CYP450 assays and 25 uM for all others). […] Each assay was run with positive and negative controls, and concurrent controls on every plate. The follow-up (secondary) screen tested active chemical-pairs in concentration series, as well as a few additional assays not tested in the primary screen, some selected negative inactives, and several cases re-run in the concentration series for confirmatory purposes.
Turning to `CS/C(C)=N/OC(=O)N(C)SN(C)C(=O)O/N=C(\C)SC`, the result was inactive. With `N#Cc1cc(Br)c(O)c(Br)c1`, the compound was classed as inactive. On the same count and under the same terms, next, `COc1nc(C)nc(NC(=O)NS(=O)(=O)c2ccccc2CCC(F)(F)F)n1`: “inactive”. As for `CCOP(=S)(OCC)SCn1c(=O)oc2cc(Cl)ccc21`, the call was inactive. On to `CCCN(CCC)c1c([N+](=O)[O-])cc(S(N)(=O)=O)cc1[N+](=O)[O-]`, for which the concentration at half-maximal activity (AC50) is 526 nM (active) and 6.79 µM (active). Turning to `CCOC(=O)CC(SP(=S)(OC)OC)C(=O)OCC` (stereo not drawn), the AC50 is 18.6 µM (active). For `CCON=C(CC)C1=C(O)CC(c2c(C)cc(C)cc2C)CC1=O` (stereo not drawn), the result was inactive. For `CCCCC(CC)COC(=O)c1ccccc1C(=O)OCC(CC)CCCC` (stereo not drawn), the call was inactive. As for `CNC(=O)ON=CC(C)(C)SC`, the compound was classed as inactive. For the compound `COP(N)(=O)SC` (stereo not drawn), the compound was classed as inactive. As for `COc1ccc(C(c2ccc(OC)cc2)C(Cl)(Cl)Cl)cc1`, the call was inactive. On the same count and under the same terms, next, `CO/C=C(/C(=O)OC)c1ccccc1Oc1cc(Oc2ccccc2C#N)ncn1`: “inactive”. In the case of `CCCC1COC(Cn2cncn2)(c2ccc(Cl)cc2Cl)O1` (stereo not drawn), the AC50 was 11.8 µM (active) and 25 µM (active). Turning to `OC(c1ccc(Cl)cc1)(c1cncnc1)c1ccccc1Cl` (stereo not drawn), the AC50 was 25 µM (active). For `COC(=O)N(OC)c1ccccc1COc1ccn(-c2ccc(Cl)cc2)n1`, the compound was classed as inactive. As for `CON(C)C(=O)Nc1ccc(Cl)c(Cl)c1`, the compound was called inactive.

As to `CCNc1nc(Cl)nc(NCC)n1`, the call was inactive. Consider `Cc1ccc(-c2c(Cl)nc(C#N)n2S(=O)(=O)N(C)C)cc1`, for which the result was inactive. Turning to `C#CCOS(=O)OC1CCCCC1Oc1ccc(C(C)(C)C)cc1` (stereo not drawn), the outcome was inactive. As to `COC(=O)c1ccccc1C(=O)OC`, the call was inactive. Regarding `CCCCOC(=O)c1ccccc1C(=O)OCCCC`, the result was inactive. Take `O=C(O)COc1nc(Cl)c(Cl)cc1Cl`: the compound was classed as inactive.

`CNC(=S)S`: the result was inactive.
